Inconclusive results are not listed. Active and inactive are the calls of the source. The call rests on the fitted dose curve; tested in HEK293 reporter line. Peptide text beside a SMILES is read from it.
Assays:
[1] = qHTS for Inhibitors of the Functional Ribonucleoprotein Complex (vRNP) of Lassa (LASV) Arenavirus: LASV Primary Screen - GLuc reporter signal (AID 1347082); details: LASV minigenome vRNP, Gaussia luciferase reporter; series mostly up to 57.5 µM; further: nearly all actives have a fitted effect of over 60% in size
[2] = qHTS for Inhibitors of the Functional Ribonucleoprotein Complex (vRNP) of Lassa (LASV) Arenavirus: Viability assay - alamar blue signal for LASV Primary Screen (AID 1347083); details: cell viability, alamar blue fluorescence (LASV minigenome counter-screen); series mostly up to 57.5 µM; further: nearly all actives have a fitted effect of over 80% in size
[3] = qHTS for Inhibitors of the Functional Ribonucleoprotein Complex (vRNP) of Lymphocytic Choriomeningitis Arenaviruses (LCMV): Viability assay - alamar blue signal for LCMV Primary Screen (AID 1347085); details: alamar blue viability counter-screen, LCMV vRNP screen cells; series mostly up to 57.5 µM; further: nearly all actives have a fitted effect of over 80% in size

Measured: Potency

Cc1nc2n(c(=O)c1CCN1CCC(C(=O)c3ccc(F)cc3)CC1)CCS2
inactive: all assays above

CN(C)CCCSc1ccccc1NC(=O)/C=C/c1ccccc1
inactive: all assays above

COc1ccnc2c1CCCCC2S(=O)c1nc2ccccc2[nH]1 (stereo not given)
inactive: all assays above

NC(=O)C1(N2CCCCC2)CCN(CCCC(=O)c2ccc(F)cc2)CC1
inactive: all assays above

Cc1sccc1Br
inactive: all assays above

O=C(NN1CCCC1)NS(=O)(=O)c1ccc(Cl)cc1
inactive: all assays above

COc1ccc(C(Cl)=C(c2ccc(OC)cc2)c2ccc(OC)cc2)cc1
inactive: all assays above

N[C@H]1CN(c2c(F)cc3c(=O)c(C(=O)O)cn(C4C[C@@H]4F)c3c2Cl)CC12CC2 (stereo not given in full)
inactive: all assays above

CCCCCCCCCCCCCCNCCO
inactive: all assays above

CC(=O)/C=C/C=C1/C2CCC(C2)C1(C)C (stereo not given)
inactive: all assays above

N[C@H](Cc1c[nH]c2ccccc12)C(=O)O
inactive: all assays above

CC1CC(=O)NN=C1c1ccc(NCC(C)(C)NCC(O)COc2cc(Cl)ccc2C#N)cc1 (stereo not given)
inactive: all assays above

C#C[C@]1(OC(C)=O)CC[C@H]2[C@@H]3CCC4=C/C(=N/O)CC[C@@H]4[C@H]3CC[C@@]21CC
inactive: all assays above

O=C(O)/C=C/c1ccc(Cn2ccnc2)cc1
inactive: all assays above

CN(C)CCOC1=Cc2ccccc2Sc2ccc(Cl)cc21
inactive: all assays above

CC(=O)N[C@@H](CO)C(=O)N[C@@H](CC(=O)O)C(=O)N[C@@H](CCCCN)C(=O)N1CCC[C@H]1C(=O)O (Ac-SDKP-OH)
inactive: all assays above

O=C1CC2(CCCC2)CC(=O)N1CCNCC1COc2ccccc2O1 (stereo not given)
inactive: all assays above

C#C[C@]1(O)CC[C@H]2[C@@H]3[C@H](C)CC4=C(CCC(=O)C4)[C@H]3CC[C@@]21C
inactive: all assays above

COC(=O)c1cc(S(N)(=O)=O)ccc1OC
inactive: all assays above

CN(CCCN1c2ccccc2CCc2ccccc21)CC(=O)c1ccc(Cl)cc1
inactive: all assays above

C[C@]12CC[C@@H]3c4ccc(O)cc4CC[C@H]3[C@@H]1C[C@@H](O)[C@@H]2O
inactive: all assays above

C[C@]12CC[C@@H]3c4ccc(O)cc4CC[C@H]3[C@@H]1CC[C@@H]2OC(=O)CCC1CCCC1
inactive: all assays above

CC1=C(C)C(=O)C(CCCCC#CCCCC#CCO)=C(C)C1=O
inactive: all assays above

C[C@H](O)C(=O)Nc1c(I)c(C(=O)NC(CO)CO)c(I)c(C(=O)NC(CO)CO)c1I
inactive: all assays above

CCCNC(C)(C)COC(=O)c1ccccc1
inactive: all assays above

CCOc1ccc2nc(S(N)(=O)=O)sc2c1
inactive: all assays above

C[C@@H]1C[C@H]2[C@@H]3C[C@H](F)C4=CC(=O)C(Cl)=C[C@]4(C)[C@@]3(F)[C@@H](O)C[C@]2(C)[C@@]1(O)C(=O)CO
inactive: all assays above

CCN[C@H]1C[C@H](C)S(=O)(=O)c2sc(S(N)(=O)=O)cc21
inactive: all assays above

COc1cccc(N(C)C(=S)Oc2ccc3c(c2)CCCC3)n1
inactive: all assays above

Oc1ccc(/C=C/c2cc(O)cc(O)c2)cc1
inactive: all assays above

CN1CCCN(C(c2ccccc2)c2ccc(Cl)cc2)CC1 (stereo not given)
inactive: all assays above

O=C(CN1CCN(Cc2ccc3c(c2)OCO3)CC1)N1c2ccccc2Sc2ccccc21
inactive: all assays above

COc1ccc2c(c1)c(CC(=O)OCC(=O)O)c(C)n2C(=O)c1ccc(Cl)cc1
inactive: all assays above

Oc1ccc(Cl)cc1Sc1cc(Cl)ccc1O
inactive: all assays above

CCCCOc1ccc(C(=O)CCN2CCCCC2)cc1
inactive: all assays above

COc1ccc(-c2cc(C(F)F)nn2-c2ccc(S(N)(=O)=O)cc2)cc1F
inactive: all assays above

CCOC(=O)C(=O)CCc1ccccc1
inactive: all assays above

CCCCCCCCCCCCCCCCC(C(=O)O)C(O)(CC(=O)O)C(=O)O (stereo not given)
inactive: all assays above

OCC(CO)N[C@H]1C[C@](O)(CO)[C@@H](O)[C@H](O)[C@H]1O
inactive: all assays above

Cn1cnc2c1c(=O)[nH]c(=O)n2C
inactive: all assays above

CC1CCc2cc(F)cc3c(=O)c(C(=O)O)cn1c23 (stereo not given)
inactive: all assays above

C1CCN2C[C@@H]3C[C@@H](CN4CCCC[C@@H]34)[C@H]2C1
inactive: all assays above

CCCCCCCCCCCC[N+](C)(C)Cc1ccccc1
inactive: all assays above

C=CC[N+]1([C@H]2C[C@H]3[C@@H]4CC[C@H]5C[C@H](OC(C)=O)[C@@H](N6CCCCC6)C[C@]5(C)[C@H]4CC[C@]3(C)[C@H]2OC(=O)CC)CCCCC1
inactive: all assays above

O=C(/C=C/c1ccccc1)NCCO
inactive: all assays above

CCC(=O)c1ccc2c(c1)N(CCCN(C)C)c1ccccc1S2
inactive: all assays above

c1ccc2[nH]c(-c3cscn3)nc2c1
inactive: all assays above

Cc1c(Cn2ccnc2)c2ccccc2n1CCC(=O)O
inactive: all assays above

CCC1(c2cnc[nH]2)Cc2ccccc2C1
inactive: all assays above

Cc1cc(CC(=O)O)n(C)c1C(=O)c1ccc(Cl)cc1
inactive: all assays above

CCCCOC(=O)CCCCCCCCC(=O)OCCCC
inactive: all assays above

CC[N+]1(CC)CCC(=C(c2ccccc2)c2ccccc2)C1C (stereo not given)
inactive: all assays above

CCC(C)(C)c1ccc(CC(C)CN2C[C@@H](C)O[C@@H](C)C2)cc1 (stereo not given in full)
inactive: all assays above

CN(C)CC[C@@H](c1ccc(Cl)cc1)c1ccccn1
inactive: all assays above

CN1CCN(c2cc3c(nn2)Oc2ccccc2N3C)CC1
inactive: all assays above

O=c1ccc2ccccc2o1
inactive: all assays above

CCCCN1CCCC1C(=O)Nc1c(C)cc(C)cc1C (stereo not given)
inactive: all assays above

CCc1cc2cc(OC)c(OC)cc2c(Cc2ccccc2)n1
inactive: all assays above

CCCCCN(CCCCC)C(=O)C(CCC(=O)O)NC(=O)c1ccc(Cl)c(Cl)c1 (stereo not given)
inactive: all assays above

OC[C@]1(O)OC[C@@H](O)[C@H](O)[C@@H]1O
inactive: all assays above

NC(=O)Cc1cccc(C(=O)c2ccccc2)c1N
inactive: all assays above

CC(=O)NC(Cc1ccccc1)C(=O)O (stereo not given)
inactive: all assays above

CSc1ccc2c(c1)C(N1CCN(C)CC1)Cc1ccccc1S2 (stereo not given)
inactive: all assays above

COc1cc(NS(=O)(=O)c2ccc(N)cc2)nc(OC)n1
inactive: all assays above

CCCCCOc1ccc(C2SC(=O)NC2=O)cc1OCC (stereo not given)
inactive: all assays above

C=Cc1c(C)c2cc3[nH]c(cc4nc(cc5nc(cc1[nH]2)C(C)=C5CCC(=O)O)C(CCC(=O)O)=C4C)c(C)c3C=C
inactive: all assays above

Cc1c(N)cccc1C(F)(F)F
inactive: all assays above

O=c1[nH]c2ccccc2c(=O)n1CCCl
inactive: all assays above

O=C1OC2(c3ccc(O)cc3Oc3cc(O)ccc32)c2ccccc21
inactive: all assays above

CNC(=O)c1cnn(-c2nc(N)c3ncn([C@@H]4O[C@H](CO)[C@@H](O)[C@H]4O)c3n2)c1
inactive: all assays above

CNC[C@H](O)c1ccc(O)c(O)c1
inactive: all assays above

CC(Cc1cccc(C(F)(F)F)c1)NCCOC(=O)c1ccccc1 (stereo not given)
inactive: all assays above

CN(C)CCOc1ccccc1Cc1ccccc1
inactive: all assays above

C/C=C/C(=O)N(CC)c1ccccc1C
inactive: all assays above

CC(N)C(=O)OC(C)(C)Cc1ccc(Cl)cc1 (stereo not given)
inactive: all assays above

CCOC(=O)n1ccn(C)c1=S
inactive: all assays above

Cc1cc2c(OCC(CNC(C)(C)C)OC(=O)c3ccccc3)cccc2[nH]1 (stereo not given)
inactive: all assays above

CCCCN(CCCC)C(C(N)=O)c1ccc(OC)cc1 (stereo not given)
inactive: all assays above

CC(=O)OCC(=O)[C@@]1(O)CCC2C3CCC4=CC(=O)CC[C@]4(C)C3[C@@H](O)C[C@@]21C (stereo not given in full)
inactive: all assays above

CCOc1cc(N)c(Cl)cc1C(=O)NCC1CN(Cc2ccc(F)cc2)CCO1 (stereo not given)
inactive: all assays above

Clc1ccc(Cn2c(CN3CCCC3)nc3ccccc32)cc1
inactive: all assays above

CCN(CC)CCOC(=O)C(c1ccccc1)C1CCCCC1 (stereo not given)
inactive: all assays above

CC(=O)OCC(=O)[C@@]1(O)CC[C@H]2[C@@H]3CCC4=CC(=O)C=C[C@]4(C)[C@H]3[C@@H](O)C[C@@]21C
inactive: all assays above

CN1CCC(OC(c2ccccc2)c2ccccc2)CC1
inactive: all assays above

Nc1c2c(nc3ccccc13)CCCC2
inactive: all assays above
